# Laboratory results taken from PubChem BioAssay.
# Several values for one entry are separate records, joined by “and”; a condition that tells them apart may be missing. Identical values can stand only once. Activity calls are given as the source filed them.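 Rule for the calls, unless noted: active = compounds whose cell count with miR-34 switched on is under 0.7 times the count with it off; inactive = the rest.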
# What was measured:
# [1] = stimulators of nuclear beta-catenin in C2C12, primary screen, imaging, WNT3A-conditioned medium, mouse C2C12, NPC library (AID 1117326; in the data active = nuclear beta-catenin stimulation mostly above about 4.2%, no sharp cut-off; inactive = mostly below about 10%); conditions: stronger effect = higher value
# [2] = stimulators of insulin release from INS-1E, primary screen, cell-based, 5 mM glucose, NPC library (AID 1117329;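 active = compound raises insulin release from rat beta cells at 5 mM glucose, no numeric limit stated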); conditions: rat INS-1E insulin secretion, at 10 µM, stronger effect = higher value
# [3] = growth inhibition of GSK3B-pretreated HCT116 cells – cell-based, CellTiter-Glo, 0.2 to 20 µM (AID 1117336;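 active = compounds lowering colon cancer cell viability after pretreatment blocking the GSK3B kinase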); conditions: HCT116 viability after GSK3B inhibitor, at 20 µM, stronger effect = higher value
# [4] = inhibition of endothelial tube formation, primary screen, imaging, VEGF stimulated, CD31 staining, tube area, NPC library (AID 1117340;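 active = compound that reduces growth-factor-driven endothelial tube area in a mixed cell culture, no cutoff stated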); conditions: VEGF-stimulated ADSC/ECFC co-culture, at 10 µM, stronger effect = higher value
# [5] = glucagon-like peptide 1 release enhancers, primary assay, NCI-H716 cell line, NPC library (AID 1117341;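 active = compound raises GLP1 secretion from the human gut endocrine cells, with no numeric limit stated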); conditions: NCI-H716 cells, at 10 µM, stronger effect = higher value
# [6] = HCT116 colon cancer cell growth inhibition, primary screen, CellTiter-Glo luminescence, NPC library (AID 1117342;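 active = compounds that lower survival of HCT116 colon cancer cells in the luminescence readout, no numeric limit stated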); conditions: at 20 µM (top of the series)
# [7] = CellTiter-Glo luminescent readout of SW480 viability loss, NPC library primary (AID 1117343;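 active = compounds that lower viability of the colon cancer cells in the luminescence readout, with no numeric limit stated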); conditions: CellTiter-Glo luminescence; at 20 µM (top of the series) unless noted
# [8] = decreased DLD-1 cellular survival, CellTiter-Glo luminescent readout, NPC compound collection, primary HTS (AID 1117346;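 active = compounds that lower survival of DLD-1 colon cancer cells in the luminescence readout, no cutoff given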); conditions: DLD-1 viability, CellTiter-Glo luminescence; at 20 µM (top of the series)
# [9] = differential killing of epithelial or mesenchymal cells, primary screen, imaging, PC-3E GFP, TEM4-18 mCherry, co-culture (AID 1345086;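 active = compounds killing one labelled cell type while sparing the other, by normalised counts and ratio limits, not self-fluorescent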;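 for all read-outs here: cells exposed to compound for 72 h before imaging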;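 for red/green cell ratio (normalised): normalised mesenchymal count divided by normalised epithelial count so high means epithelial killing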); conditions: imaging cell counts, at 1 µM; for red/green cell ratio (normalised): actives lie on both sides, counts scaled to control wells, 1 = unselective
# [10] = sensitizers of A549 cells to miR-34 induction, primary screen, imaging, A549 dox-inducible miR-34, nuclei and caspase counts (AID 1347080); conditions: A549 miR-34 inducible, Hoechst nuclei count, 48 h
# [11] = survival rescue of mitochondrial mutant cells in low glucose, primary screen, MELAS cybrids, Rieske KO mouse fibroblasts, CellTiter-Glo (AID 1508586;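 active = mean z-score across replicates of 1.96 or higher in either the MELAS or the Rieske mutant cell line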;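 note: z relative to plate mean and SD of compound and empty wells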)
# [12] = target: NAD(+) hydrolase SARM1 (Homo sapiens) (UniProt Q6SZW1); experiment: SARM1 TIR NADase inhibitors, cell lysate, NAD-Glo luminescence (AID 1508614;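 active = compound whose remaining NAD level is above about 45 nM, limit read from the data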;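 note: higher remaining NAD means stronger inhibition of SARM1 NADase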); conditions: SAM-TIR HEK293T lysate NADase, at 1 µM, stronger effect = higher value
# [13] = hESC survival regulators, cell-based (AID 493140; call rule not given here;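 note: cells exposed to compounds for four days before counting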); conditions: human embryonic stem cell survival screen; stronger effect = higher value
# [14] = liver-stage malaria parasite growth inhibition, primary screen, cell-based, HepG2, luciferase luminescence, HepG2 viability (AID 624349; in the data active = parasite load remaining mostly below about 12%, no sharp cut-off; inactive = mostly above about 10%;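 note: 100% = mean of DMSO negative control wells on the same plate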); conditions: P. berghei liver stage in HepG2, luciferase luminescence, concentration not given here; parasite load remaining: stronger effect = lower value; viability: measured here: HepG2 viability without parasites
# [15] = measured here: epithelial PC-3E GFP cell survival
# [16] = measured here: mesenchymal TEM4-18 mCherry cell survival
# [17] = stronger effect = lower value, cell number ratio, induced over uninduced
# [18] = measured here: relative caspase fold change +Dox/-Dox
# [19] = measured here: total cells with miR-34 induction, stronger effect = lower value
# [20] = measured here: total cells without miR-34 induction
# [21] = MELAS cybrid survival, CellTiter-Glo 48 h, stronger effect = higher value
# [22] = Rieske KO mouse fibroblast survival, CellTiter-Glo 72 h
# Sequence of NAD(+) hydrolase SARM1 (Homo sapiens) (Q6SZW1 whole entry, looked up): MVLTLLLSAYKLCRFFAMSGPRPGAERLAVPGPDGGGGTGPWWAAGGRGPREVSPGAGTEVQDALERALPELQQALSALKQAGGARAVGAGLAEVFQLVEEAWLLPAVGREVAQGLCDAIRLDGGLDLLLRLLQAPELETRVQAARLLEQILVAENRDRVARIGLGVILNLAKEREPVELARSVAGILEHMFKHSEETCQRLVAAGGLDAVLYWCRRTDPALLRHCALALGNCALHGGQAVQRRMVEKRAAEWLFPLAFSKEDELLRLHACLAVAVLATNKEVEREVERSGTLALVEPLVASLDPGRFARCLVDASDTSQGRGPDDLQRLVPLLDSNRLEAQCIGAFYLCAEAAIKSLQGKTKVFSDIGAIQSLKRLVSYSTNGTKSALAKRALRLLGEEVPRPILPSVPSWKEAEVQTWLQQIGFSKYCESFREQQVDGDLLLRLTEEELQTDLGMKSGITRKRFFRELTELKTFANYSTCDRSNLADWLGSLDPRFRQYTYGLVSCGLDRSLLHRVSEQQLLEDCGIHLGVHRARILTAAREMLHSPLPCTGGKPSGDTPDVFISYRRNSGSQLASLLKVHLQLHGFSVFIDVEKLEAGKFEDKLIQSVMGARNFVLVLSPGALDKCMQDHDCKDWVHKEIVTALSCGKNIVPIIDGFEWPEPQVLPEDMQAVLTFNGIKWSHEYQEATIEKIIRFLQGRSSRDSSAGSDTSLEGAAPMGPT
compound,measurement,setting,value
CN1CCC(=C2c3ccccc3CCc3cccnc32)CC1,nuclear beta-catenin stimulation,[1]; at 10 µM,-2.3% (inactive)
same,nuclear beta-catenin stimulation,"[1]; stimulation, at 2 µM",-0.6%
same,insulin secretion stimulation,[2],9.4% (inactive)
same,viability decrease,[3],-3.7% (inactive)
same,tube area decrease,[4],15.1% (inactive)
same,GLP1 secretion stimulation,[5],2.5% (inactive)
same,inhibition of viability,[6],-2.7% (inactive)
same,viability decrease (inhibition),[7],13.6% (inactive)
same,viability decrease (inhibition),[8],-0.2% (inactive)
same,red/green cell ratio (normalised),[9],0.76 (inactive)
same,normalised cell number,[9]; [15],1.26
same,normalised cell number,[9]; [16],0.95
same,fold change,[10]; [17],0.929 (inactive) and 0.835 (inactive)
same,fold change,[10]; [18],0.933 and 0.421 and 1.15
same,cell count,[10]; [19],8510 and 8540 and 7120
same,cell count,[10]; [20],9160 and 9200 and 8530
same,z-score,[11]; [21],-0.226 (inactive) and -0.309 (inactive) and -0.701 (inactive)
same,z-score,[11]; [22],-0.00379 and -0.328 and -0.133
same,remaining NAD,[12],10 nM (inactive)
C[C@@H](O)[C@H]1C(=O)N2C(C(=O)O)=C(SCCN=CN)C[C@H]12,survival,[13],8.25 (inactive)
same,parasite load remaining,[14],97.9% (inactive) and 82.7% (inactive) and 21.5% (inactive)
same,viability,[14],121% and 75.9% and 75.5%
same,nuclear beta-catenin stimulation,[1]; at 10 µM,0.4% (inactive)
same,nuclear beta-catenin stimulation,"[1]; stimulation, at 2 µM",4%
same,insulin secretion stimulation,[2],-0.5% (inactive)
same,viability decrease,[3],6.7% (inactive)
same,tube area decrease,[4],8.2% (inactive)
same,GLP1 secretion stimulation,[5],-1.8% (inactive)
same,inhibition of viability,[6],1.15% (inactive)
same,viability decrease (inhibition),[7],-18.3% (inactive)
same,viability decrease (inhibition),[8],2% (inactive)
same,red/green cell ratio (normalised),[9],0.95 (inactive)
same,normalised cell number,[9]; [15],1.17
same,normalised cell number,[9]; [16],1.11
same,fold change,[10]; [17],1.02 (inactive) and 0.837 (inactive) and 0.836 (inactive)
same,fold change,[10]; [18],2.4 and 1.6 and 1.5
same,cell count,[10]; [19],10800 and 9100 and 8570
same,cell count,[10]; [20],10500 and 10900 and 10300
same,z-score,[11]; [21],0.502 (inactive) and 0.0491 (inactive)
same,z-score,[11]; [22],-0.015 and -0.95
same,remaining NAD,[12],10 nM (inactive)
CCOc1ccc2nc(S(N)(=O)=O)sc2c1,parasite load remaining,[14],32.3% (inactive) and 52.3% (inactive)
same,viability,[14],171% and 98.2%
same,nuclear beta-catenin stimulation,[1]; at 10 µM,1.3% (inactive)
same,nuclear beta-catenin stimulation,"[1]; stimulation, at 2 µM",0.1%
same,insulin secretion stimulation,[2],-2.2% (inactive)
same,viability decrease,[3],16.7% (inactive)
same,tube area decrease,[4],20.8% (inactive)
same,GLP1 secretion stimulation,[5],2.1% (inactive)
same,inhibition of viability,[6],-30% (inactive)
same,viability decrease (inhibition),[7],85.7% (active)
same,viability decrease (inhibition),[8],7.15% (inactive)
same,red/green cell ratio (normalised),[9],0.96 (inactive)
same,normalised cell number,[9]; [15],0.89
same,normalised cell number,[9]; [16],0.86
same,fold change,[10]; [17],0.841 (inactive) and 0.925 (inactive)
same,fold change,[10]; [18],3.81 and 2.83
same,cell count,[10]; [19],10500 and 10700
same,cell count,[10]; [20],12500 and 11500
same,z-score,[11]; [21],-0.477 (inactive)
same,z-score,[11]; [22],0.458
same,remaining NAD,[12],10 nM (inactive)
O=C(NCC(O)CO)c1c(I)c(C(=O)NCC(O)CO)c(I)c(N(CCO)C(=O)CO)c1I (stereo not drawn),survival,[13],5.33 (inactive)
same,parasite load remaining,[14],117% (inactive)
same,viability,[14],103%
same,nuclear beta-catenin stimulation,[1]; at 10 µM,0.6% (inactive)
same,nuclear beta-catenin stimulation,"[1]; stimulation, at 2 µM",1.1%
same,insulin secretion stimulation,[2],2.2% (inactive)
same,viability decrease,[3],-0.3% (inactive)
same,tube area decrease,[4],-24.3% (inactive)
same,GLP1 secretion stimulation,[5],-2.6% (inactive)
same,inhibition of viability,[6],50.9% (active)
same,viability decrease (inhibition),[7],15.5% (inactive)
same,viability decrease (inhibition),[8],27.9% (inactive)
same,red/green cell ratio (normalised),[9],0.86 (inactive)
same,normalised cell number,[9]; [15],1.25
same,normalised cell number,[9]; [16],1.07
same,fold change,[10]; [17],0.865 (inactive)
same,fold change,[10]; [18],1.27
same,cell count,[10]; [19],8520
same,cell count,[10]; [20],9850
same,z-score,[11]; [21],-0.49 (inactive)
same,z-score,[11]; [22],-1.02
same,remaining NAD,[12],10 nM (inactive)
O=C(Oc1cccc2cccnc12)c1ccccc1,parasite load remaining,[14],41.2% (inactive)
same,viability,[14],102%
same,nuclear beta-catenin stimulation,[1]; at 10 µM,19.8% (inactive)
same,nuclear beta-catenin stimulation,"[1]; stimulation, at 2 µM",0.5%
same,insulin secretion stimulation,[2],-2.2% (inactive)
same,viability decrease,[3],23.6% (inactive)
same,tube area decrease,[4],-21.4% (inactive)
same,GLP1 secretion stimulation,[5],0.9% (inactive)
same,inhibition of viability,[6],27.1% (inactive)
same,viability decrease (inhibition),[7],22.8% [at 2 µM] (inactive)
same,viability decrease (inhibition),[8],-5.55% (inactive)
same,red/green cell ratio (normalised),[9],1 (inactive)
same,normalised cell number,[9]; [15],1.14
same,normalised cell number,[9]; [16],1.13
same,fold change,[10]; [17],0.805 (inactive)
same,fold change,[10]; [18],5.26
same,cell count,[10]; [19],10400
same,cell count,[10]; [20],12900
same,z-score,[11]; [21],0.276 (inactive)
same,z-score,[11]; [22],0.498
same,remaining NAD,[12],10 nM (inactive)
CCN(CC)CCNC(C(=O)OCCC(C)C)c1ccccc1 (stereo not drawn),nuclear beta-catenin stimulation,[1]; at 10 µM,-0.8% (inactive)
same,nuclear beta-catenin stimulation,"[1]; stimulation, at 2 µM",-0.5%
same,insulin secretion stimulation,[2],32.4% (active)
same,viability decrease,[3],6.1% (inactive)
same,tube area decrease,[4],-3.9% (inactive)
same,GLP1 secretion stimulation,[5],8.2% (inactive)
same,inhibition of viability,[6],0.2% (inactive)
same,viability decrease (inhibition),[7],26.1% (inactive)
same,viability decrease (inhibition),[8],9.9% (inactive)
same,red/green cell ratio (normalised),[9],1.16 (inactive)
same,normalised cell number,[9]; [15],0.66
same,normalised cell number,[9]; [16],0.76
same,fold change,[10]; [17],0.979 (inactive)
same,fold change,[10]; [18],0.754
same,cell count,[10]; [19],8430
same,cell count,[10]; [20],8620
same,z-score,[11]; [21],0.328 (inactive)
same,z-score,[11]; [22],0.121
same,remaining NAD,[12],10 nM (inactive)
CCCOc1cc(N)ccc1C(=O)OCCN(CC)CC,survival,[13],9.5 (inactive)
same,parasite load remaining,[14],77.2% (inactive)
same,viability,[14],75.5%
same,nuclear beta-catenin stimulation,[1]; at 10 µM,0% (inactive)
same,nuclear beta-catenin stimulation,"[1]; stimulation, at 2 µM",0.6%
same,insulin secretion stimulation,[2],4.5% (inactive)
same,viability decrease,[3],-4.1% (inactive)
same,tube area decrease,[4],-15.3% (inactive)
same,GLP1 secretion stimulation,[5],-1.7% (inactive)
same,inhibition of viability,[6],-3.9% (inactive)
same,viability decrease (inhibition),[7],4% (inactive)
same,viability decrease (inhibition),[8],-9.1% (inactive)
same,red/green cell ratio (normalised),[9],1 (inactive)
same,normalised cell number,[9]; [15],1.21
same,normalised cell number,[9]; [16],1.21
same,fold change,[10]; [17],0.973 (inactive)
same,fold change,[10]; [18],0.697
same,cell count,[10]; [19],9580
same,cell count,[10]; [20],9850
same,z-score,[11]; [21],-0.734 (inactive)
same,z-score,[11]; [22],-0.617
same,remaining NAD,[12],10 nM (inactive)
CNCCc1ccccn1,survival,[13],9.67 (inactive)
same,parasite load remaining,[14],177% (inactive) and 67% (inactive) and 40.9% (inactive)
same,viability,[14],106% and 76.5% and 92.3%
same,nuclear beta-catenin stimulation,[1]; at 10 µM,0.2% (inactive)
same,nuclear beta-catenin stimulation,"[1]; stimulation, at 2 µM",1.8%
same,insulin secretion stimulation,[2],-0.8% (inactive)
same,viability decrease,[3],5.6% (inactive)
same,tube area decrease,[4],-1.2% (inactive)
same,GLP1 secretion stimulation,[5],-0.6% (inactive)
same,inhibition of viability,[6],-13.4% (inactive)
same,viability decrease (inhibition),[7],-3.4% (inactive)
same,viability decrease (inhibition),[8],1.9% (inactive)
same,red/green cell ratio (normalised),[9],1.06 (inactive)
same,normalised cell number,[9]; [15],1.06
same,normalised cell number,[9]; [16],1.12
same,fold change,[10]; [17],0.848 (inactive) and 0.92 (inactive) and 0.919 (inactive)
same,fold change,[10]; [18],1.09 and 0.698 and 1.77
same,cell count,[10]; [19],9020 and 8170 and 11700
same,cell count,[10]; [20],10600 and 8880 and 12700
same,z-score,[11]; [21],-0.325 (inactive) and 0.341 (inactive)
same,z-score,[11]; [22],-0.163 and 0.19
same,remaining NAD,[12],10 nM (inactive)
